Calls of active or inactive are those of the source. How the source made its calls: active means hit-call score of the fitted dose curve at least 0.9, where 1 is the maximum; inactive means score below 0.9.
Assays:
[1] = BSK_CASM3C_Proliferation: Cell Proliferation Assessment in the BioMAP Diversity Plus: CASM3C Assay (AID 2283047); details: primary human coronary artery smooth muscle cells;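 further: sulforhodamine B total protein stain as relative cell number at 560 nm; sub-confluent cells exposed 48 h before staining; fitted both ways against DMSO so gain or loss of cell number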
[2] = BSK_CASM3C_SRB: Viability Assessment in the BioMAP Diversity Plus: CASM3C Assay (AID 2283050); details: primary human coronary artery smooth muscle cells
[3] = read-out: Interferon-gamma inducible Protein 10 (IP10), CXCL10 (gene 3627); assay: BSK_hDFCGF_IP10: BioMAP Diversity Plus: hDFCGF Assay for Interferon-gamma inducible Protein 10 (IP10) Biomarker Activity (AID 2283053); details: primary human foreskin fibroblasts; actives raise or lower the signal
Method in brief: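 IP-10 levels, quantified by ELISA, are taken from human foreskin fibroblast cultures 24 h after chemical treatment, with DMSO serving as negative control and baseline for bidirectional analysis.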

[4] = read-out: Interleukin-8 (IL8), CXCL8 (gene 3576); assay: BSK_hDFCGF_IL8: BioMAP Diversity Plus: hDFCGF Assay for Interleukin-8 (IL8) Biomarker Activity (AID 2283058); details: primary human foreskin fibroblasts; actives raise or lower the signal
Method in brief: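 IL-8 levels from compound-treated primary human fibroblasts were read by ELISA at 24 h, with DMSO serving as baseline for bidirectional fitting.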

[5] = BSK_hDFCGF_Proliferation: Cell Proliferation Assessment in the BioMAP Diversity Plus: hDFCGF Assay (AID 2283059); details: primary human foreskin fibroblasts;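 further: curves fitted for both rise and fall of signal versus DMSO baseline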
Method in brief: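 This proliferation readout used SRB total-protein staining of human foreskin fibroblasts […], normalized to DMSO with bidirectional curve fitting.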

[6] = read-out: Macrophage colony-stimulating factor (MCSF), CSF1 (gene 1435); assay: BSK_hDFCGF_MCSF: BioMAP Diversity Plus: hDFCGF Assay for Macrophage colony-stimulating factor (MCSF) Biomarker Activity (AID 2283060); details: AC50: primary human foreskin fibroblasts, actives raise or lower the signal unless noted; outcome: primary human foreskin fibroblasts, actives raise or lower the signal unless noted
Method in brief: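 M-CSF levels, determined by ELISA, are taken at 24 h after dosing human skin fibroblasts. Responses in either direction are fitted with DMSO serving as the baseline.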

[7] = BSK_hDFCGF_SRB: Viability Assessment in the BioMAP Diversity Plus: hDFCGF Assay (AID 2283061); details: primary human foreskin fibroblasts;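 further: cells exposed to compound for 24 h before the read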
Method in brief: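 Cells were dosed with test chemical, cultured 24 h, fixed with 10% TCA, then stained with 0.1% SRB and read at 560 nm. The fibroblasts were human foreskin primary cells, and DMSO served as baseline.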

[8] = read-out: TIMP metallopeptidase inhibitor 1 (TIMP1), TIMP1 (gene 7076); assay: BSK_hDFCGF_TIMP1: BioMAP Diversity Plus: hDFCGF Assay for TIMP metallopeptidase inhibitor 1 (TIMP1) Biomarker Activity (AID 2283062); details: primary human foreskin fibroblasts; actives raise or lower the signal
Method in brief: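 Fibroblasts from human foreskin are treated with test chemical and harvested at 24 h. TIMP-1 is quantified by ELISA, and gain or loss of signal is scored against DMSO.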

[9] = read-out: Matrix Metallopeptidase 1 (MMP1), MMP1 (gene 4312); assay: BSK_hDFCGF_MMP1: BioMAP Diversity Plus: hDFCGF Assay for Matrix Metallopeptidase 1 (MMP1) Biomarker Activity (AID 2283064); details: primary human foreskin fibroblasts; actives raise or lower the signal
Method in brief: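 hDFCGF primary fibroblasts (human foreskin); chemical added; 24 h; MMP1 by ELISA; bidirectional fit vs DMSO.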

[10] = read-out: Plasminogen activator inhibitor-1 (PAI1), SERPINE1 (gene 5054); assay: BSK_hDFCGF_PAI1: BioMAP Diversity Plus: hDFCGF Assay for Plasminogen activator inhibitor-1 (PAI1) Biomarker Activity (AID 2283066); details: primary human foreskin fibroblasts; actives raise or lower the signal
Method in brief: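 PAI-1 levels, determined by ELISA, served as the endpoint in human foreskin fibroblast cultures exposed to compound for 24 h, with DMSO as baseline.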

[11] = read-out: Interferon-gamma inducible Protein 10 (IP10), CXCL10 (gene 3627); assay: BSK_KF3CT_IP10: BioMAP Diversity Plus: KF3CT Assay for Interferon-gamma inducible Protein 10 (IP10) Biomarker Activity (AID 2283068); details: primary human keratinocytes with fibroblasts; actives raise or lower the signal
Method in brief: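 Signal is secreted/surface IP-10 by ELISA in a human primary skin co-culture of keratinocytes and foreskin fibroblasts, taken 24 h post-dosing; DMSO served as negative control.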

[12] = BSK_KF3CT_SRB: Viability Assessment in the BioMAP Diversity Plus: KF3CT Assay (AID 2283069); details: primary human keratinocytes with fibroblasts;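 further: fitted for both signal gain and loss against DMSO baseline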
Method in brief: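 Keratinocytes co-cultured with foreskin fibroblasts (human primary); chemical added, 24 h; fix 10% TCA, stain 0.1% SRB, A560. Bidirectional fit vs DMSO.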

[13] = read-out: Interleukin-1 alpha (IL1a), IL1A (gene 3552); assay: BSK_KF3CT_IL1a: BioMAP Diversity Plus: KF3CT Assay for Interleukin-1 alpha (IL1a) Biomarker Activity (AID 2283070); details: primary human keratinocytes with fibroblasts; actives raise or lower the signal
Method in brief: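 Chemicals were dosed onto co-cultured human keratinocytes and foreskin fibroblasts, IL-1a was quantified by ELISA at 24 h, and activity was fitted in both directions relative to DMSO controls.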

[14] = read-out: TIMP metallopeptidase inhibitor 2 (TIMP2), TIMP2 (gene 7077); assay: BSK_KF3CT_TIMP2: BioMAP Diversity Plus: KF3CT Assay for TIMP metallopeptidase inhibitor 2 (TIMP2) Biomarker Activity (AID 2283071); details: primary human keratinocytes with fibroblasts; actives raise or lower the signal
Method in brief: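 Keratinocyte–fibroblast co-culture, 24 h exposure; TIMP-2 ELISA, DMSO-normalised bidirectional fit. Parallel SRB (0.1%, TCA-fixed, 560 nm) total-protein staining gauges cytotoxicity.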

[15] = read-out: C-C motif chemokine 2 (Homo sapiens) (UniProt P13500); assay: BSK_KF3CT_MCP1: BioMAP Diversity Plus: KF3CT Assay for Monocyte Chemoattractant Protein 1 (MCP1/CCL2) Biomarker Activity (AID 2283073); details: primary human keratinocytes with fibroblasts; actives raise or lower the signal
Method in brief: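 Keratinocytes and foreskin fibroblasts were co-cultured, dosed with chemical, and sampled 24 h later. MCP-1 was quantified by ELISA, and the endpoint was analyzed with bidirectional fitting using DMSO as negative control.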

[16] = read-out: urokinase plasminogen activator (uPA), PLAU (gene 5328); assay: BSK_KF3CT_uPA: BioMAP Diversity Plus: KF3CT Assay for urokinase plasminogen activator (uPA) Biomarker Activity (AID 2283075); details: primary human keratinocytes with fibroblasts; actives raise or lower the signal
Method in brief: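 ELISA readout of uPA, analyzed for signal gain or loss relative to DMSO, from a human primary keratinocyte–foreskin fibroblast co-culture measured 24 h after chemical treatment.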

CD40, CD40 (gene 958) = assay: BSK_LPS_CD40: BioMAP Diversity Plus: LPS Assay for CD40 Biomarker Activity (AID 2283076); details: primary human HUVEC with PBMC; actives raise or lower the signal
Method in brief: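 CD40 signal, measured by ELISA, is fitted in both directions relative to DMSO vehicle. The system is an LPS-driven human vascular primary co-culture of endothelial cells and PBMC, sampled 24 h after compound addition.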

[17] = BSK_LPS_SRB: Viability Assessment in the BioMAP Diversity Plus: LPS Assay (AID 2283079); details: primary human HUVEC with PBMC;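 further: total protein by sulforhodamine B absorbance as a cytotoxicity measure; measured one day after compound addition; fitted in both directions against DMSO so loss or gain of signal counts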
Method in brief: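 Overt cytotoxicity was gauged by sulforhodamine B total-protein staining in a primary human vascular endothelial and mononuclear cell co-culture 24 h post-dosing. Activity was fitted in both directions relative to DMSO.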

[18] = read-out: Tumor necrosis factor (Homo sapiens) (UniProt P01375); assay: BSK_LPS_TNFa: BioMAP Diversity Plus: LPS Assay for Tumour Necrosis Factor alpha (TNFa) Biomarker Activity (AID 2283085); details: primary human HUVEC with PBMC; actives raise or lower the signal;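 on AC50: TNFa protein level quantified by ELISA in the co-culture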
Method in brief: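 Primary human vascular co-culture of HUVEC and PBMC; TNFa ELISA 24 h after treatment, analysed as increase or decrease relative to DMSO control.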

[19] = read-out: Vascular cell adhesion molecule 1 (VCAM1), VCAM1 (gene 7412); assay: BSK_LPS_VCAM1: BioMAP Diversity Plus: LPS Assay for Vascular cell adhesion molecule 1 (VCAM1) Biomarker Activity (AID 2283086); details: primary human HUVEC with PBMC; actives raise or lower the signal
Method in brief: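 Primary human vascular co-culture (umbilical vein endothelium plus PBMC) stimulated with LPS received chemical; 24 h later VCAM-1 was read by ELISA. Overt cytotoxicity was assessed by sulforhodamine B staining of parallel cultures at the same time point.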

Sequence of Tumor necrosis factor (Homo sapiens) (P01375 whole entry, looked up): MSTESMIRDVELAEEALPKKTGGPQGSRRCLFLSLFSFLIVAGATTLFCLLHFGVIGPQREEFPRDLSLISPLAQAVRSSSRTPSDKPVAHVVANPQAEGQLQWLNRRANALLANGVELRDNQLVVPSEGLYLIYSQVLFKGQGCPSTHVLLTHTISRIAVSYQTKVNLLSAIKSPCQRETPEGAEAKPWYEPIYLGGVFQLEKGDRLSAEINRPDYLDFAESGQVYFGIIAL

In the case of `Cc1c(C(N)=O)cc([N+](=O)[O-])cc1[N+](=O)[O-]`, the outcome [1] is reported as “inactive”, the outcome [2] is reported as “inactive” and the outcome [3] is reported as “inactive”. For the same compound, the outcome [4] was “inactive”, the outcome [5] was “inactive” and the outcome [6] was “inactive”. For the same compound, the outcome [7] was “inactive”, the outcome [8] was “inactive” and the outcome [9] was “inactive”. The outcome [10] was “inactive”, the outcome [11] was “inactive” and the outcome [12] was “inactive”. For the same compound, the outcome [13] was “inactive”, the outcome [14] was “inactive” and the outcome [15] was “inactive”. For the same compound, the outcome [16] was “inactive”, the outcome (CD40, CD40 (gene 958)) was “inactive” and the outcome [17] was “inactive”. For the same compound, the outcome [18] was “inactive” and the outcome [19] was “inactive”.

In the case of `CC(C)C1OCCN1CCOC(=O)NCCCCCCNC(=O)OCCN1CCOC1C(C)C` (centres undefined), the outcome [1] is reported as “inactive”, the outcome [2] is reported as “inactive” and the outcome [3] is reported as “inactive”. For the same compound, the outcome [4] was “inactive”, the outcome [5] was “inactive” and the outcome [6] was “inactive”. The outcome [7] was “inactive”, the outcome [8] was “inactive” and the outcome [9] was “inactive”. For the same compound, the outcome [10] was “inactive”, the outcome [11] was “inactive” and the outcome [12] was “inactive”. For the same compound, the outcome [13] was “inactive”, the outcome [14] was “inactive” and the outcome [15] was “inactive”. For the same compound, the outcome [16] was “inactive”, the outcome (CD40, CD40 (gene 958)) was “inactive” and the outcome [17] was “inactive”. The outcome [18] was “inactive” and the outcome [19] was “inactive”.

In the case of `CCCCCCCCCCC1CO1` (centres undefined), the outcome [1] is reported as “inactive”, the AC50 [2] is reported as 31.6 µM (active) and the AC50 [3] is reported as 34 µM (active). The AC50 [4] was 28.5 µM (active), the AC50 [5] was 20 µM (active) and the AC50 [6] was 20 µM (active). The AC50 [7] was 27.6 µM (active), the AC50 [8] was 20 µM (active) and the AC50 [9] was 20 µM (active). For the same compound, the AC50 [10] was 20 µM (active), the AC50 [11] was 4.61 µM (active) and the AC50 [12] was 33.4 µM (active). For the same compound, the AC50 [13] was 25.3 µM (active), the AC50 [14] was 24.2 µM (active) and the AC50 [15] was 20 µM (active). For the same compound, the AC50 [16] was 28 µM (active), the AC50 [17] was 20 µM (active) and the AC50 [18] was 30.9 µM (active). For the same compound, the AC50 [19] was 32.3 µM (active).

— PubChem BioAssay (EPA / NIEHS)
